# Rows were chosen to be rich in hits. Some 6.4% of all compounds tested hit in one or more screens of this group.
# RORg inh – blocks mouse ROR gamma transcriptional activity; P51450; Drosophila S2 Gal4-RORgamma UAS-luciferase reporter, 20 h; Potency, µM (top dose mostly 53.6 µM), inactives show at the highest dose activity change, negative = inhibition, hits mostly inhibitors; 310,000 tested, 5.4% active; AID 2551; also: nearly all actives have a fitted effect of over 60% in size
# Target sequence (P51450 whole entry, looked up, the tested form may be a part): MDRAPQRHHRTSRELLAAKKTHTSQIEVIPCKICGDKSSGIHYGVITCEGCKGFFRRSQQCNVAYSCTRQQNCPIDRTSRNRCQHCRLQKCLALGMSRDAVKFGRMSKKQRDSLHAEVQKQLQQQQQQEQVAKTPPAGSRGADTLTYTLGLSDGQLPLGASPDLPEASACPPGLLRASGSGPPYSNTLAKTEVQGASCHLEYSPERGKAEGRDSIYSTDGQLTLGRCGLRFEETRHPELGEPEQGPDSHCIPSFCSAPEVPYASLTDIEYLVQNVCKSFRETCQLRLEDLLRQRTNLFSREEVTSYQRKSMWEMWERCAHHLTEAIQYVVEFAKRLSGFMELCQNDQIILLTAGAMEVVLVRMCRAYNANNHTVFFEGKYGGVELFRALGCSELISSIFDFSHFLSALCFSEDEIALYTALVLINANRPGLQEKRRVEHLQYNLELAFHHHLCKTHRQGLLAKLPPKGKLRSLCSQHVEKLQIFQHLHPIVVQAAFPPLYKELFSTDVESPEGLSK
#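 ROR gamma transcriptional activity was tracked as Gal4-UAS luciferase output in stably transfected Drosophila Schneider cells, with compound added 1 hr before 700 uM copper sulfate induction and a 20 hr ambient-temperature incubation.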
# KinaseGlo FLuc – Kinase-Glo luciferase inhibition (counter-screen). Potency, µM (doses to about 38.3 µM), for the others: top-dose activity change, negative = inhibition, usual class: inhibitors. Q27757. Kinase-Glo luciferase, ATP luminescence, 8 min. 200,000 tested, 0.28% active; also: nearly all actives have a fitted effect of over 60% in size
#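 Kinase-Glo luciferase light output from ATP and luciferin was measured with 10 uM ATP, within the enzyme's linear range. Buffer: 50 mM imidazole pH 7.2, 50 mM KCl, 7 mM MgCl2, 0.01% Tween 20, 0.05% BSA; luminescence read after 8 min at ambient temperature.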
# Gal4-VP16 FLuc – inhibits Gal4-VP16 luciferase reporter, ROR gamma counter-screen | 310,000 tested, 3.5% active | Potency, µM (top dose mostly 53.6 µM), for the others: top-dose activity, negative = inhibition, most hits filed as inhibitors | Drosophila S2 Gal4-VP16 UAS-luciferase, luminescence, 20 h;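 also: Gal4-VP16 expression switched on by copper sulfate through the metallothionein promoter; nearly all actives have a fitted effect of over 50% in size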
# * = called active by the depositor; ? = inconclusive; . = no result given; [ ] = remark or other dose. Calls follow the shape of the dose curve; as a rule, active = well fitted curve in the direction sought with a large enough effect; inconclusive = small, poorly fitted or top-dose-only effect, or another doubt; inactive = no such curve, though single readings can be large; an effect the other way counts as inactive or inconclusive. % is scaled to controls: 0 for no effect and ±100 for the full control effect; potency is read from the fitted curve at half-maximal effect.
SMILES,RORg inh,KinaseGlo FLuc,Gal4-VP16 FLuc
CC(=O)Nc1ccc(Cc2ccncc2)cc1,-22.2%,0.8%,4.9%[0.365 µM]
CCn1c(-c2c[nH]c3ccccc23)n[nH]c1=S,?,0.7%,-10.0%
COc1ccccc1CNC(=O)C1CCCN(S(=O)(=O)c2ccc3c(c2)C(C)(C)C(=O)N3C)C1 (stereo unspecified),2.1%,.,2.1%
CC(NC(=O)NC(=O)c1cccc(Cl)c1)c1ccccc1 (stereo unspecified),25.1%,.,-9.3%
CC1CCCC(C)N1/N=C/c1ccc(N(C)C)cc1 (stereo unspecified),?,4.7%,-11.8%
CCCCCC(=O)Nc1cccc2ccccc12,9.3%,-4.2%,-12.5%
CCOC(=O)CSc1nc(N)c(C#N)c(-c2cccs2)c1C#N,34.5%,-0.9%,-9.7%
COc1ccc(NS(=O)(=O)c2ccc(-n3cnnn3)cc2)cc1OC,-5.1%,.,10µM*
O=C(CN1C(=O)N/C(=C\c2ccccc2OCc2ccc(C(=O)O)cc2)C1=O)Nc1ccccc1F,-3.1%,.,-3.4%
COc1ccc2c(c1)C(=O)CC(c1ccc(OC)c(OC)c1)O2 (stereo unspecified),1.7%[1.91 µM],.,-7.1%
O=[N+]([O-])c1ccc(O)c(/C=N/Nc2nn[nH]n2)c1,?,-0.6%,1.3%
O=C(Nc1ccc([N+](=O)[O-])cc1)Nc1ccc(OC(F)F)c(Cl)c1,?,0.5%,12.6µM*
C=CCn1c(-c2cccs2)nc2ccccc21,-14.1%,-0.7%,-1.7%
COc1ccc(-c2ccc(OC)c(C3C4C=CCCC4(C)C(=O)N3Cc3ccccc3)c2)cc1OC (stereo unspecified),44.2%,.,-19.1%
CC(=O)Nc1ccc(S(=O)(=O)Nc2ccc(Cc3ccncc3)cc2)cc1,?,.,10µM*
CCOC(=O)c1c(-c2ccccc2)csc1NC(=O)CSc1nncs1,28.5%,0.4%,?
O=C(Nc1ccc(S(=O)(=O)NC2=NCCCCC2)cc1)c1ccccc1Cl,0.6%,.,3.8%
CCCC[C@H](NC(C)=O)C(=O)N[C@H]1CC(=O)NCCCC[C@@H](C(N)=O)NC(=O)[C@H](Cc2c[nH]c3ccccc23)NC(=O)[C@H](CCCN=C(N)N)NC(=O)[C@@H](Cc2ccccc2)NC(=O)[C@H](Cc2cnc[nH]2)NC1=O,3.8%,.,-3.5%
C=CCC1(c2ccccc2)Oc2ccccc2-c2nc3cc(Cl)c(Cl)cc3nc21 (stereo unspecified),-24.1%[10 µM],.,?
O=C1NC(=O)C2(COC(c3cccc([N+](=O)[O-])c3)OC2)S1 (stereo unspecified),8.7%,-1.1%,14.2%
FC(F)(F)c1cccc(OCC2CNC(=S)O2)c1 (stereo unspecified),-9.9%,.,1.3%
CCCCOCC(O)CCc1n[nH]c(=S)n1-c1ccccc1 (stereo unspecified),-44.6%,5.0%,-5.6%
CCOC(=O)C1(CCCc2ccccc2)CCN(S(=O)(=O)N(C)C)CC1,?,.,-11.4%
O=C(COc1ccc(Cl)cc1)NCc1ccc(F)cc1,12.6%,.,-7.6%
COc1ccc(OC)c(-n2c(=O)c3ccccc3c3ccccc3c2=O)c1,-42.7%,2.4%,-9.2%
SMILES,RORg inh,KinaseGlo FLuc,Gal4-VP16 FLuc
COC(=O)c1ccc(NC(=S)Nc2ccc(O)cc2)cc1,-12.8%,0.9%,2.7%
Cc1ccc2nc(-c3ccncc3)c(Nc3ccccc3)n2c1,-10.3%[10 µM],0.1%,7.2%
S=c1[nH]nc(Cc2n[nH]c(=S)n2-c2ccccc2)n1-c1ccccc1,22.9%,.,-14.2%
CCOc1cc(/C=C\[N+](=O)[O-])ccc1OCC(=O)Nc1ccccc1C,1.12µM*,-0.4%,1.78µM*
C=CCOc1c(CNc2nccs2)cccc1OCC,11.2µM*,1.1%,?
COc1ccc(N(C(=O)CCl)C(C(=O)NCCc2ccccc2)c2cccs2)cc1 (stereo unspecified),11.2µM*,-1.2%,?
NC(=S)N/N=C/c1c[nH]c2ccc(OCc3ccccc3)cc12,5.01µM*,.,4.47µM*
N#CCCn1cc(/C=N/NC(N)=S)c(-c2ccccc2)n1,6.31µM*,-0.8%,7.08µM*
O=C(NNc1nc2cc3c(cc2s1)OCCO3)c1ccccc1,3.98µM*,0.4%,-16.1%
CC(C)Oc1cccc(C(=O)NC(=S)N2CCN(c3ccc(C(F)(F)F)cc3[N+](=O)[O-])CC2)c1,0.447µM*,-3.9%,1.12µM*
Cc1ccc(-n2c(C)cc(C(=S)N3CCOCC3)c2C)cc1C,14.1µM*,-0.4%,-28.0%
